The source made the active and inactive calls.

Consider 26 molecules from PubChem BioAssay.

The assay can be described thus: viability profiling in MM1S myeloma cells – cell-based, resazurin fluorescence, basal, 24 h, PK04 Diversity Set, profiling panel (AID 1174).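 Note: MM1S multiple myeloma cell line; test concentration not given here.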 The settings on record: higher = more signal, called active from +8 up or from −8 down.
As to `[N-]=[N+]=NCc1ccccc1C[C@@]1(C(=O)N2CCCCC2)N=C(c2ccc(OCCCO)cc2)O[C@@H]1c1ccccc1`, the z-score was -5.49 (inactive).
As to `O=C1O[C@@H](c2ccccc2)[C@@H](c2ccccc2)N2[C@@H](c3ccc(OCCO)cc3)[C@]3(C(=O)Nc4ccccc43)[C@@H](C(=O)O)[C@H]12`, the z-score is 0.432 (inactive).
Take `CC(CO)N1C(=O)[C@@H]2[C@H]3C(=O)OCC=C[C@H]3OC23C=CCN(C(C)(C)C)C(=O)[C@@H]13` (stereo partly specified): the z-score was -0.555 (inactive).
Regarding `CN1C(=O)C2C=CC(C(O)c3cccc4ccccc34)N(N3CCCCC3)C2C1=O` (stereo unspecified), the z-score is -1.41 (inactive).
With `CN(C)C(=O)[C@]1(CCS(=O)(=O)c2ccccc2)N=C(c2ccc(OCCCO)cc2)O[C@@H]1c1ccccc1N=[N+]=[N-]`, the z-score is -0.99 (inactive).
Regarding `COC(=O)[C@@]1(Cc2ccc(F)cc2)[C@H]2c3cc(C(=O)N4CCCC4)n(CCc4ccc(O)c(O)c4)c3C[C@H]2CN1C(=O)c1ccccc1`, the z-score is -1.07 (inactive).
Regarding `CN(C)CCCNC(=O)[C@@]1(c2ccc([N+](=O)[O-])cc2)CC(=O)N(CC23CC4CC(CC(C4)C2)C3)[C@@H]1c1ccc(CO)cc1I`, the z-score was -9.05 (active).
In the case of `Cc1cc(C)c(C(O)C2C=CC3C(=O)NC(=O)C3N2Nc2ccc(Cl)cc2Cl)c(C)c1` (stereo unspecified), the z-score is -1.94 (inactive).
In the case of `COCCOC(=O)N1C(=O)[C@@]2(c3cc(C#CC4=CCCCC4)ccc31)[C@H](c1ccc(OCCO)cc1)N1[C@H](c3ccccc3)[C@H](c3ccccc3)OC(=O)[C@H]1[C@@H]2C(=O)N1CCN(c2ncccn2)CC1` it was 0.0789 (inactive).
In the case of `C=CCC(OC(C)=O)[C@@H]1[C@@H](N(Cc2ccc(-c3ccccc3)cc2)C(=O)Cc2ccc(F)cc2)c2cc(OCCCO)ccc2N1C(=O)Cc1ccc(OC)cc1` (stereo partly specified) it was 0.0774 (inactive).
Take `COC(=O)[C@@]1(Cc2ccc(OC)cc2)[C@H]2c3cc(C(=O)N(C)C)n(C[C@H](O)CO)c3C[C@H]2CN1C(=O)c1ccccc1`: the z-score is -2.31 (inactive).
`Cn1cccc1C(O)C1C=CC2C(=O)NC(=O)C2N1Nc1ccc(Cl)cc1Cl` (stereo unspecified): the z-score is -1.86 (inactive).
On to `COc1ccc([Si](C)(C)[C@@H]2[C@@H](CC(=O)N(CCO)Cc3ccccc3)O[C@]3(C(=O)N(Cc4cccc(N5C(=O)c6cccc7cccc5c67)c4)c4ccccc43)[C@H]2C)cc1`, for which the z-score was -1.6 (inactive).
Consider `Cc1ccc(S[C@]2(C(=O)NCC(F)(F)F)CC(=O)N(Cc3ccccc3C(F)(F)F)[C@@H]2c2ccc(CO)cc2I)cc1`, for which the z-score is -2.62 (inactive).
`CCOc1cc(C(O)C2C=CC3C(=O)N(c4ccccc4)C(=O)C3N2Nc2ccc(C#N)cc2)ccc1O` (stereo unspecified): the z-score was -1.71 (inactive).
As to `COCCOC(=O)N1C(=O)[C@@]2(c3ccccc31)[C@H](C(=O)N1CCN(c3ncccn3)CC1)[C@H]1C(=O)O[C@H](c3ccccc3)[C@H](c3ccccc3)N1[C@@H]2c1ccc(O)cc1`, the z-score is 0.439 (inactive).
Turning to `CCCC[C@@H]1C[C@H]1[C@@H](NC(=O)c1cccs1)c1ccc(C(F)(F)F)cc1`, the z-score was -0.6 (inactive).
Regarding `COC(=O)c1ccc([C@H](NC(=O)c2ccco2)[C@]2(C)C[C@H]2C2CCCCC2)cc1`, the z-score was -0.806 (inactive).
With `O[C@@H](Cc1ccccc1)[C@@H](/C=C/C1CC1)N(CC#Cc1ccccc1)Cc1cccc(Cl)c1`, the z-score was 1.61 (inactive).
Consider `N#Cc1ccc(C(O)C2C=CC3C(=O)N(c4ccccc4)C(=O)C3N2Nc2ccccc2)cc1` (stereo unspecified), for which the z-score is -0.697 (inactive).
Regarding `CC(C)N1C(=O)c2ccccc2[C@@H](C(=O)NC2CC2)[C@@H]1c1ccc(CO)cc1`, the z-score was 0.224 (inactive).
For `COC(=O)c1nc2oc1CC[C@@H](CO)NC(=O)N(C)Cc1cnnn1C[C@H](Cc1ccccc1)NC2=O` the value was 1.09 (inactive); for `C=CCNC(=O)[C@@H]1[C@H]2C(=O)O[C@H](c3ccccc3)[C@H](c3ccccc3)N2[C@H](c2ccc(O)cc2)[C@@]12C(=O)N(C(=O)OCCOC)c1ccc(C#CC3(O)CCCCCC3)cc12`, -0.689 (inactive); for `O=C1C=C(c2ccccc2)C(=O)c2ccc([C@H]3Oc4ccccc4S(=O)(=O)N4CCC[C@@H]34)cc21`, -8.07 (active).
As to `C=C(COC)/C(=C/C[C@H](OC(C)=O)c1ccc(OCCO)cc1)c1cc(C(=O)OC)ccc1OC`, the z-score was 0.901 (inactive).
Take `CC(C)[Si](C#C[Si](C(C)C)(C(C)C)C(C)C)(O[C@H](C)c1cn([C@H](CO)Cc2ccccc2)nn1)C(C)C`: the z-score was 0.786 (inactive).
